Compounds without any hit were thinned out: in the full panel of roughly 79,000, 15% have a hit. Values without a mark were called inactive. The source made the active and inactive calls. Cut-off read from the data, not from the text of the source: active = growth inhibition above about 70%; inactive = the rest.
What was measured:
[1] = NCI Yeast Anticancer Drug Screen. Data for the rad52 strain (AID 147);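 note: 0% = growth of vehicle-treated control cultures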; settings: S. cerevisiae rad52 mutant growth inhibition, active compounds read high
Procedure, shortened: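 Genetically altered yeast (DNA damage repair defect) treated with compound; inhibition calculated relative to vehicle.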

[2] = NCI Yeast Anticancer Drug Screen. Data for the wt1 strain (AID 149);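 note: 0% = growth of vehicle-treated wt1 cultures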; settings: S. cerevisiae wt1 strain (SPY 50644) growth inhibition, active compounds read high
Procedure, shortened: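 Measured: growth of wt1 yeast under compound versus vehicle treatment, reported as inhibition.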

[3] = NCI Yeast Anticancer Drug Screen. Data for the rad50EPP+ strain (AID 151);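 note: 0% = growth of vehicle-treated control cultures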; settings: S. cerevisiae rad50 mutant strain, active compounds read high
Procedure, shortened: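 Strain rad50EPP+; compound exposure; % growth inhibition vs vehicle.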

[4] = NCI Yeast Anticancer Drug Screen. Data for the mgt1 strain (AID 153); settings: S. cerevisiae mgt1 mutant growth inhibition, active compounds read high
Procedure, shortened: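 Read-out: yeast growth inhibition vs vehicle control. Strain mgt1, drawn from a panel altered in DNA damage repair or cell cycle control.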

[5] = NCI Yeast Anticancer Drug Screen. Data for the rad50 strain (AID 155);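 note: 0% = growth of vehicle-only cultures of the same strain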; settings: S. cerevisiae rad50 strain growth inhibition, active compounds read high
Procedure, shortened: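 Growth of the mutant yeast was measured after compound exposure and referenced to vehicle-treated cultures.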

[6] = NCI Yeast Anticancer Drug Screen. Data for the mec2-1 strain (AID 157); settings: S. cerevisiae mec2-1 strain, active compounds read high
Procedure, shortened: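 Cells of the genetically defined mec2-1 yeast strain are incubated with test compound. Inhibition of growth is calculated against vehicle-treated controls.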

[7] = NCI Yeast Anticancer Drug Screen. Data for the rad14 strain (AID 159);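 note: 0% = growth of vehicle-treated control cultures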; settings: S. cerevisiae rad14 strain growth inhibition, active compounds read high
Procedure, shortened: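 Here, inhibition of yeast growth was measured after compound exposure, using a strain with a genetic defect in DNA damage repair and vehicle-treated cultures as the reference.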

[8] = NCI Yeast Anticancer Drug Screen. Data for the sgs1 mgt1 strain (AID 161);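 note: 0% = growth of cultures given vehicle only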; settings: S. cerevisiae sgs1 mgt1 strain, active compounds read high
Procedure, shortened: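 Read-out: growth inhibition vs vehicle controls. Cells: mutant yeast strain deficient in DNA damage repair.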

[9] = NCI Yeast Anticancer Drug Screen. Data for the CLN2oe strain (AID 163);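 note: 0% = growth of vehicle-only control cultures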; settings: S. cerevisiae CLN2oe strain, active compounds read high
Procedure, shortened: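 Strain altered in cell-cycle control, incubated with compound; growth compared to solvent-treated controls.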

[10] = NCI Yeast Anticancer Drug Screen. Data for the cln2 rad14 strain (AID 165);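 note: 0% = growth equal to vehicle treated cultures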; settings: S. cerevisiae cln2 rad14 strain, active compounds read high
Procedure, shortened: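 The screen exposed genetically defined yeast (cln2 rad14) to test compounds and scored growth inhibition relative to vehicle-treated controls.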

[11] = NCI Yeast Anticancer Drug Screen. Data for the bub3 strain (AID 167); settings: S. cerevisiae bub3 mutant strain, active compounds read high
Procedure, shortened: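 Whole-cell yeast assay. The mutant strain was incubated with compounds, and growth inhibition was determined by comparison with vehicle-treated cells.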

[12] = NCI Yeast Anticancer Drug Screen. Data for the wt2 strain (AID 169);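 note: 0% = growth of vehicle-treated yeast cultures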; settings: S. cerevisiae wt2 strain growth inhibition, active compounds read high
Procedure, shortened: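 Steps: yeast strain treated with compound; growth recorded; inhibition calculated relative to cultures given vehicle alone.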

[13] = NCI Yeast Anticancer Drug Screen. Data for the mlh1 strain (AID 171);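 note: 0% = growth of vehicle-treated control cultures of the same strain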; settings: S. cerevisiae mlh1 strain growth inhibition, active compounds read high
Procedure, shortened: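 Yeast screen: mutant strain plus compound, growth scored against vehicle control wells.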

[14] = NCI Yeast Anticancer Drug Screen. Data for the sgs1 strain (AID 173);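 note: 0% = growth of vehicle-only control cultures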; settings: S. cerevisiae sgs1 mutant, active compounds read high
Procedure, shortened: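 Inhibition of yeast growth served as the measure. The mutant strain was treated with each compound, and growth was normalised to cultures receiving vehicle alone.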

[15] = NCI Yeast Anticancer Drug Screen. Data for the mlh1 rad18 strain (AID 175); settings: S. cerevisiae mlh1 rad18 strain growth inhibition, active compounds read high
Procedure, shortened: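 Compound-treated yeast growth, normalised to vehicle controls. Strain bears defined DNA repair mutations.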

[16] = NCI Yeast Anticancer Drug Screen. Data for the rad18 strain (AID 177); settings: S. cerevisiae rad18 mutant growth inhibition, active compounds read high
Procedure, shortened: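 Inhibition values reflect reduced yeast growth compared with vehicle-treated controls, using a strain engineered with a DNA damage repair defect.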

[17] = at 5.0 µM (retest, dose inferred, filed as 0.5)
[18] = at 50.0 µM (retest, dose inferred, filed as 5.0)

Cc1nn(-c2cc(Cl)ccc2[N+](=O)[O-])c(C)c1Cl
growth inhibition ([1]; at 1.2 µM): 1%
growth inhibition ([1]; at 3.7 µM): 3%
growth inhibition ([1]; at 11.0 µM): 2%
growth inhibition ([1]; at 33.0 µM): 3%
growth inhibition ([1]; at 100.0 µM): 2%
growth inhibition ([2]; at 1.2 µM): -1%
growth inhibition ([2]; at 3.7 µM): -1%
growth inhibition ([2]; at 11.0 µM): 1%
growth inhibition ([2]; at 33.0 µM): -1%
growth inhibition ([2]; at 100.0 µM): 2%
growth inhibition ([3]; at 1.2 µM): 4%
growth inhibition ([3]; at 3.7 µM): 8%
growth inhibition ([3]; at 11.0 µM): 14%
growth inhibition ([3]; at 33.0 µM): 19%
growth inhibition ([3]; at 100.0 µM): 10%
growth inhibition ([4]; at 1.2 µM): -2%
growth inhibition ([4]; at 3.7 µM): -2%
growth inhibition ([4]; at 11.0 µM): 4%
growth inhibition ([4]; at 33.0 µM): -8%
growth inhibition ([4]; at 100.0 µM): 7%
growth inhibition ([5]; at 1.2 µM): 0%
growth inhibition ([5]; at 3.7 µM): 1%
growth inhibition [5, 17]: -20%
growth inhibition ([5]; at 11.0 µM): -16%
growth inhibition ([5]; at 33.0 µM): 2%
growth inhibition [5, 18]: -9%
growth inhibition ([5]; at 50.0 µM): 50%
growth inhibition ([5]; at 100.0 µM): 2%
growth inhibition ([6]; at 1.2 µM): 7%
growth inhibition ([6]; at 3.7 µM): 0%
growth inhibition [6, 17]: -7%
growth inhibition ([6]; at 11.0 µM): 3%
growth inhibition ([6]; at 33.0 µM): 2%
growth inhibition [6, 18]: -18%
growth inhibition ([6]; at 50.0 µM): 54.1%
growth inhibition ([6]; at 100.0 µM): 4%
growth inhibition ([7]; at 1.2 µM): -1%
growth inhibition ([7]; at 3.7 µM): 0%
growth inhibition ([7]; at 11.0 µM): 4%
growth inhibition ([7]; at 33.0 µM): 2%
growth inhibition ([7]; at 100.0 µM): 3%
growth inhibition [8, 17]: -15%
growth inhibition [8, 18]: -10%
growth inhibition ([8]; at 50.0 µM): 43.6%
growth inhibition ([9]; at 1.2 µM): 1%
growth inhibition ([9]; at 3.7 µM): 2%
growth inhibition ([9]; at 11.0 µM): -2%
growth inhibition ([9]; at 33.0 µM): 4%
growth inhibition ([9]; at 100.0 µM): 5%
growth inhibition [10, 17]: 39%
growth inhibition [10, 18]: 4%
growth inhibition ([10]; at 50.0 µM): 26.1%
growth inhibition ([11]; at 1.2 µM): 1%
growth inhibition ([11]; at 3.7 µM): 7%
growth inhibition [11, 17]: -6%
growth inhibition ([11]; at 11.0 µM): 20%
growth inhibition ([11]; at 33.0 µM): 24%
growth inhibition [11, 18]: -6%
growth inhibition ([11]; at 50.0 µM): 64.2%
growth inhibition ([11]; at 100.0 µM): 16%
growth inhibition ([12]; at 1.2 µM): 0%
growth inhibition ([12]; at 3.7 µM): -1%
growth inhibition ([12]; at 11.0 µM): -1%
growth inhibition ([12]; at 33.0 µM): -1%
growth inhibition ([12]; at 100.0 µM): 0%
growth inhibition ([13]; at 1.2 µM): 0%
growth inhibition ([13]; at 3.7 µM): 2%
growth inhibition ([13]; at 11.0 µM): 3%
growth inhibition ([13]; at 33.0 µM): 1%
growth inhibition ([13]; at 100.0 µM): 3%
growth inhibition ([14]; at 1.2 µM): -1%
growth inhibition ([14]; at 3.7 µM): -2%
growth inhibition ([14]; at 11.0 µM): -1%
growth inhibition ([14]; at 33.0 µM): -1%
growth inhibition ([14]; at 100.0 µM): 2%
growth inhibition [15, 17]: -3%
growth inhibition [15, 18]: -9%
growth inhibition ([15]; at 50.0 µM): 15.2%
growth inhibition ([16]; at 1.2 µM): 2%
growth inhibition ([16]; at 3.7 µM): 2%
growth inhibition ([16]; at 11.0 µM): 2%
growth inhibition ([16]; at 33.0 µM): -14%
growth inhibition ([16]; at 100.0 µM): 1%

CCC/C(Cl)=N\OC(=O)Nc1cccc(C(F)(F)F)c1
growth inhibition ([1]; at 1.2 µM): 9%
growth inhibition ([1]; at 3.7 µM): 10%
growth inhibition ([1]; at 11.0 µM): 10%
growth inhibition ([1]; at 33.0 µM): 19%
growth inhibition ([1]; at 100.0 µM): 21%
growth inhibition ([2]; at 1.2 µM): 1%
growth inhibition ([2]; at 3.7 µM): 2%
growth inhibition ([2]; at 11.0 µM): 0%
growth inhibition ([2]; at 33.0 µM): 2%
growth inhibition ([2]; at 100.0 µM): 5%
growth inhibition ([3]; at 1.2 µM): 27%
growth inhibition ([3]; at 3.7 µM): 32%
growth inhibition ([3]; at 11.0 µM): 36%
growth inhibition ([3]; at 33.0 µM): 35%
growth inhibition ([3]; at 100.0 µM): 25%
growth inhibition ([4]; at 1.2 µM): 7%
growth inhibition ([4]; at 3.7 µM): 37%
growth inhibition ([4]; at 11.0 µM): 68%
growth inhibition ([4]; at 33.0 µM): 78% (active)
growth inhibition ([4]; at 100.0 µM): 66%
growth inhibition ([5]; at 1.2 µM): 12%
growth inhibition ([5]; at 3.7 µM): 14%
growth inhibition [5, 17]: -15%
growth inhibition ([5]; at 11.0 µM): 13%
growth inhibition ([5]; at 33.0 µM): 25%
growth inhibition [5, 18]: 99% (active)
growth inhibition ([5]; at 50.0 µM): 87.1% (active)
growth inhibition ([5]; at 100.0 µM): 26%
growth inhibition ([6]; at 1.2 µM): 15%
growth inhibition ([6]; at 3.7 µM): 18%
growth inhibition [6, 17]: 16%
growth inhibition ([6]; at 11.0 µM): 19%
growth inhibition ([6]; at 33.0 µM): 20%
growth inhibition [6, 18]: 98% (active)
growth inhibition ([6]; at 50.0 µM): 91.8% (active)
growth inhibition ([6]; at 100.0 µM): 23%
growth inhibition ([7]; at 1.2 µM): 12%
growth inhibition ([7]; at 3.7 µM): 14%
growth inhibition ([7]; at 11.0 µM): 16%
growth inhibition ([7]; at 33.0 µM): 23%
growth inhibition ([7]; at 100.0 µM): 20%
growth inhibition [8, 17]: 6%
growth inhibition [8, 18]: 99% (active)
growth inhibition ([8]; at 50.0 µM): 85.8% (active)
growth inhibition ([9]; at 1.2 µM): 15%
growth inhibition ([9]; at 3.7 µM): 5%
growth inhibition ([9]; at 11.0 µM): 4%
growth inhibition ([9]; at 33.0 µM): 6%
growth inhibition ([9]; at 100.0 µM): 18%
growth inhibition [10, 17]: 56%
growth inhibition [10, 18]: 98% (active)
growth inhibition ([10]; at 50.0 µM): 89.7% (active)
growth inhibition ([11]; at 1.2 µM): 34%
growth inhibition ([11]; at 3.7 µM): 44%
growth inhibition [11, 17]: 9%
growth inhibition ([11]; at 11.0 µM): 51%
growth inhibition ([11]; at 33.0 µM): 47%
growth inhibition [11, 18]: 98% (active)
growth inhibition ([11]; at 50.0 µM): 87.7% (active)
growth inhibition ([11]; at 100.0 µM): 46%
growth inhibition ([12]; at 1.2 µM): 21%
growth inhibition ([12]; at 3.7 µM): 38%
growth inhibition ([12]; at 11.0 µM): 61%
growth inhibition ([12]; at 33.0 µM): 83% (active)
growth inhibition ([12]; at 100.0 µM): 77% (active)
growth inhibition ([13]; at 1.2 µM): 3%
growth inhibition ([13]; at 3.7 µM): 7%
growth inhibition ([13]; at 11.0 µM): 16%
growth inhibition ([13]; at 33.0 µM): 18%
growth inhibition ([13]; at 100.0 µM): 17%
growth inhibition ([14]; at 1.2 µM): 50%
growth inhibition ([14]; at 3.7 µM): 62%
growth inhibition ([14]; at 11.0 µM): 81% (active)
growth inhibition ([14]; at 33.0 µM): 90% (active)
growth inhibition ([14]; at 100.0 µM): 88% (active)
growth inhibition [15, 17]: -10%
growth inhibition [15, 18]: 99% (active)
growth inhibition ([15]; at 50.0 µM): 83.7% (active)
growth inhibition ([16]; at 1.2 µM): -7%
growth inhibition ([16]; at 3.7 µM): -8%
growth inhibition ([16]; at 11.0 µM): -7%
growth inhibition ([16]; at 33.0 µM): -16%
growth inhibition ([16]; at 100.0 µM): 2%

Reference: PubChem BioAssay (NCI)
